Source: PubChem BioAssay
Shiga inhibitor: inhibitors of Shiga toxin in Vero cells | Vero cells, Shiga toxin protein synthesis inhibition reporter | inhibition, % at 38.7 µM | 9.2% of 290,000 active | AID 2315; in the data active = inhibition mostly above about 28%, no sharp cut-off; inactive = mostly below about 43%; also: 0% is about no effect
Pf growth 48h: P. falciparum growth inhibition at 48 hours (one generation); P. falciparum luciferase growth in erythrocytes, 48 h; Potency, µM (top dose mostly 28.7 µM), without a hit: at the highest dose activity change, negative = inhibition, most hits filed as inhibitors; 5.9% of 310,000 active; AID 504832; also: potency is read from the fitted curve at half-maximal effect; % is scaled to controls: 0 for no effect and ±100 for the full control effect
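Luciferase-expressing parasites in RBCs, 2% Hct / 0.1% parasitemia final; RPMI 1640 + 0.5% Albumax; 37 C, 5% CO2, one generation; luminescence read-out, lower signal = inhibition.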
Pf growth 96h: inhibits malaria parasite growth, 96 h; Potency, µM (highest dose often 28.7 µM), inactives show at the top dose activity change, negative = inhibition, most hits filed as inhibitors; P. falciparum luciferase reporter growth, 96 h; 6.9% of 320,000 active; also: potency is read from the fitted curve at half-maximal effect; % is scaled to controls: 0 for no effect and ±100 for the full control effect
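Infected RBCs, 2% Hct / 0.05% parasitemia final; luciferase-reporter P. falciparum; cpd 96 h, 37 C, 5% CO2; luciferase detection reagent; luminescence.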
NS1 inh: blocks influenza NS1 protein function; 0.4% of 270,000 active; Potency, µM (top dose mostly 46.1 µM), for the others: at the highest dose activity, positive = more growth; calls by dose curve; also: potency is read from the fitted curve at half-maximal effect; actives are rising curves; nearly all actives have a fitted effect of over 50% in size
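Recovery from NS1-induced slow growth read by OD600 in budding yeast switched to galactose assay medium (pH 6.0, -URA) at 1:100 dilution. Compound 23 nl per well; the matching strain lacking NS1 serves as control.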
CHX counter: affects cycloheximide protein synthesis inhibition readout, counter-screen | cell reporter, cycloheximide protein synthesis inhibition counterscreen | max response, % | 12% of 300,000 active; in the data active = max response mostly above about 13%, no sharp cut-off; inactive = mostly below about 14%; also: read at 38.3 µM for the half of the compounds with a filed dose; 0% is about no effect
FBPA Giardia inh: blocks Giardia fructose-bisphosphate aldolase activity | purified Giardia FBPA | Potency, µM (titrated, usually from 59.6 µM), for the others: at the highest dose activity, negative = inhibition, usual class: inhibitors | 0.71% of 290,000 active; also: potency is read from the fitted curve at half-maximal effect; % is scaled to controls: 0 for no effect and ±100 for the full control effect; nearly all actives have a fitted effect of over 55% in size
Target sequence (A8B2U2 whole entry, looked up): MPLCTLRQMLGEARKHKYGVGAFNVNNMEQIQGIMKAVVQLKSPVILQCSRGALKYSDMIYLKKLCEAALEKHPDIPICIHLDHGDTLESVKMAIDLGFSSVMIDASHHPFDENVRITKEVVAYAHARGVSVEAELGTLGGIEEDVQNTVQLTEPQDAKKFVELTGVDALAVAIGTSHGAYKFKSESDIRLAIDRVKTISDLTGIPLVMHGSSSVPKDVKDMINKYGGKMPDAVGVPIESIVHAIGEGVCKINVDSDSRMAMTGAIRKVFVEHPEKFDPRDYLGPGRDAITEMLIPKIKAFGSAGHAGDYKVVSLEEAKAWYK
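40 nM FBPA preincubated 10 min at RT with compound (up to 57.5 uM final), then substrate plus GAPDH/TPI/NAD/arsenate coupling and diaphorase/resazurin added. Fluorescence read after 20 min at RT, 525/598 nm.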
* hit, by the source's call; i = inactive; ? = inconclusive; · = no result shown; [ ] = another dose, or the depositor's remark. This is a sample that favours compounds with a hit; in the whole collection about 21% have one here. Unless noted, calls follow the shape of the dose curve; as a rule, active = well fitted curve in the direction sought with a large enough effect; inconclusive = small, poorly fitted or top-dose-only effect, or another doubt; inactive = no such curve, though single readings can be large; an effect the other way counts as inactive or inconclusive.

SMILES | Shiga inhibitor | Pf growth 48h | Pf growth 96h | NS1 inh | CHX counter | FBPA Giardia inh
Clc1ccc(C2=NNC(=NCc3ccc4c(c3)OCO4)SC2)cc1 | 27 | ? | ? | ? | 1 | 1%
N/C(=N\NC(=O)c1ccc(Cl)cc1)c1cnccn1 | 48* | ? | ? | -1% | 33* | ?
O=[N+]([O-])c1ccccc1N(CC1CO1)S(=O)(=O)c1ccccc1 (centres undefined) | -22 | 8% | 0% | 6% | -1 | 1%
COc1ccc(-n2c(C)cc(-c3csc(NC(=O)c4ccc(S(=O)(=O)N(C)C)cc4)n3)c2C)cc1 | -3 | ? | 12µM* | 5% | -2 | -20%
CCOCC(=O)Nc1c(C(=O)OCC)oc2ccccc12 | -15 | 34% | -5% | -13% | -2 | 8%
Cc1nn2cc(-c3ccc(Cl)cc3)nc2s1 | 112* | 272% | 72% | -3% | 59* | -9%
O=C(Nc1ncn[nH]1)c1ccc(Cl)c(Cl)c1 | · | -4% | 3% | · | · | ·
CC1CCC(C(=O)O)NC1c1cccc(N2CCOCC2)c1 (centres undefined) | · | · | · | · | · | -2%[12.9 µM]
CC(=O)N(C)c1ccc(NC(=O)Nc2ccc(C)c(C)c2)cc1 | 31 | -14% | ? | -12% | 12* | -9%
COc1ccc(OC)c(NC(=O)c2nnn(Cc3ccccc3C)c2N)c1 | 17 | 12µM* | ? | -37% | 1 | -1%
COc1ccc(C(O)(CCC(C)C)C(CN2CCOCC2)c2ccc(Cl)cc2)cc1 (centres undefined) | 5 | 1.7µM* | -24% | 2% | -3 | -8%
COCCNC(=O)CSc1cc(=O)n(C)c2cc(Cl)ccc12 | -13 | 32% | ? | · | -5 | 7%
COc1cc([N+](=O)[O-])c(OC)cc1SCc1n[nH]c(=S)n1-c1ccc(F)cc1 | 2 | -27% | 1.7µM* | 6% | -3 | 3%
Cc1ccc(-n2nc(C)c(C(=O)Nc3cccc(C(=O)NC4CC4)c3)n2)c(C)c1 | · | ? | 15µM* | · | · | ·
CON(C)S(=O)(=O)c1ccc2c(c1)N(Cc1ccc(C)cc1)C(=O)C1CCCN21 (centres undefined) | 3 | ? | 0.83µM* | 6% | -5 | -1%
Clc1ccc(OCCSc2ncccn2)c2ccccc12 | 91* | 15% | 14% | -4% | 39* | 2%
CCCC(=O)Nc1ccc(NC(=O)C2CC2)cn1 | 17 | 32% | · | 11% | 26* | 4%
COc1cc([N+](=O)[O-])ccc1NC(=O)COC(=O)CCS(=O)(=O)c1ccc(C)cc1 | · | 3% | 34% | · | · | ·
Cc1cc(C)c2nc(N3C(=O)C(O)=C(C(=O)c4ccco4)C3c3cccc(O)c3)sc2c1 (centres undefined) | · | ? | -30% | · | · | ·
c1ccc(-c2noc(-c3ccncc3)n2)nc1 | 69 | 135% | 169% | 2% | 34* | -1%
CCN(Cc1ccccc1)C(=O)Cn1c(=O)n(CCC(=O)N2CCCCC2)c(=O)c2sccc21 | -12 | -10% | ? | 9% | -2 | 4%
N#Cc1cc2ccccc2n2nnnc12 | -4 | 10% | 43% | -10% | -1 | -1%
Cc1ccc(-n2cnc(=O)c3cccnc32)cc1 | 2 | 52% | 86% | 10% | 11 | 1%
CCN(CC)S(=O)(=O)c1ccc(OC)c(NC(=S)Nc2cccc(C)c2C)c1 | -14 | -13% | -21% | 18% | 24* | -1%
COc1cccc(CN(C)C(=O)CCNC(=O)c2ccco2)c1 | · | 20% | 18% | · | · | ·
SMILES | Shiga inhibitor | Pf growth 48h | Pf growth 96h | NS1 inh | CHX counter | FBPA Giardia inh
CC(C)c1ccc(/C=c2\sc3nc(-c4ccncc4)nn3c2=O)cc1 | 28 | 0% | 4.1µM* | 16% | 8 | 10%
COc1ccc(C(=O)NCc2nnc(SCC(=O)N3CCCCC3)o2)cc1OC | 25 | · | 3.3µM* | -2% | 3 | -7%
COC(=O)C1(C)NC(c2ccc(OC)cc2)C2C(=O)N(c3ccccc3)C(=O)C21 (centres undefined) | -3 | ? | 29% | 6% | -2 | -5%
CCCc1cc(C(N)=O)c(NC(=O)c2ccoc2C)s1 | -3 | -10% | · | -92% | 8 | -3%
Cc1cccc(-c2nc(CN3CCN(C(=O)C4CCCO4)CC3)cs2)c1 (centres undefined) | 7 | 0% | -5% | -1% | 7.6* | -6%
COc1ccc(NC(=O)c2ccc(S(=O)(=O)N3CCCCCC3)cc2)c(OC)c1 | -8 | 74% | 13µM* | -43% | -2 | -9%
N#Cc1ccc2c(c1)C[C@]1(CCCCN3C(=O)c4ccccc4C3=O)Oc3c(c(=O)oc4ccc(F)cc34)C2O1 | i | 1.9µM* | ? | 14% | -2 | -5%[12.9 µM]
CC#CC(=O)N1CCC(C(=O)Nc2ccc(Oc3ccccc3)nc2)CC1 | 87* | -7% | ? | -3% | 34* | -6%
CN(C)c1nc2ccccc2n(C)c1=O | -4 | 0% | 11% | · | 4 | 0%
N/C(Cc1ccc([N+](=O)[O-])cc1)=N\OC(=O)c1ccc2ccccc2c1 | 131* | · | -15% | -92% | 45* | 2%
COCCNC(=O)c1ccc2c3n(nc2c1)-c1ccccc1CO3 | 41* | 221% | 23% | -2% | 30* | 5%
Cc1ccc(NC(=O)CCNC(=O)c2ccc(Br)cc2)cc1S(=O)(=O)N1CCCCCC1 | · | 2% | -2% | · | · | ·
N=C(c1cccc([N+](=O)[O-])c1)N1CCCCC1 | 28 | -1% | ? | 1% | -2 | -14%
O=C(N/N=C\c1cc(Br)ccc1O)c1ccc(S(=O)(=O)N2CCCCC2)cc1 | -10 | 5.2µM* | -11% | 28% | -1 | 4%
CC(C)=CCOc1ccc2c(C)c(CC(=O)N3C[C@H]4C[C@@H](C3)c3cccc(=O)n3C4)c(=O)oc2c1C | -1 | ? | 9.3µM* | 17% | 1 | -15%
O=C(NCCc1ccc(F)cc1)c1cccs1 | 91* | 143% | ? | -20% | 26* | -6%
CCc1ccc2nc(N(CCCN(C)C)C(=O)c3ccc(S(=O)(=O)N4CCCc5ccccc54)cc3)sc2c1 | -6 | ? | ? | 6% | -1 | -25%
COc1cc(NC(=O)Cn2c(C)cc3ccccc3c2=O)cc(OC)c1OC | -8 | 0% | 29% | 3% | -1 | 8%
Cc1ccc(CNc2oc(-c3cccs3)nc2C#N)cc1 | 17 | 15% | ? | -94% | 20 | 1%
Cc1nn(Cc2ccccc2)c(C)c1NC(=O)CCCn1nc([N+](=O)[O-])c(Cl)c1C | -18 | -22% | ? | -15% | -6 | -3%
O=C(CNC(=O)c1ccccc1)OCc1cccc([N+](=O)[O-])c1 | -9 | 8% | 0% | 20% | -2 | 4%
CCCCC(=O)Nc1ccc(C(N)=O)cc1 | 4 | 7% | · | 5% | -1 | 9%
CC(Sc1nnc2c(n1)[nH]c1ccccc12)C(=O)N(C)C1CCCCC1 (centres undefined) | -9 | ? | ? | -13% | -6 | -27%
